# Screening data from PubChem BioAssay.
# LAP4-GFP MLPCN = alters LAP4-GFP fluorescence in TOR pathway yeast screen | S. cerevisiae LAP4-GFP multiplex, flow cytometry GFP, 3 h; median GFP as percent of DMSO wells | GFP response vs DMSO, % at 10 µM | actives 0.34% (n = 320,000) | AID 2023;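 active = GFP response vs DMSO above a set limit, about the screen mean plus 3 SD, cut at about 150% in these data; inconclusive = under 70 cell events counted for the yeast strain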
# RPL19A-GFP yeast = yeast TOR pathway RPL19A-GFP modulation. S. cerevisiae RPL19A-GFP strain, flow cytometry, 3 h; stronger effect = lower value. percent response vs DMSO, % at 10 µM. AID 2025. actives 0.3% (n = 330,000);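 active = percent response vs DMSO below 50%; inconclusive = fewer than 70 events counted for the yeast strain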;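 note: median channel GFP fluorescence of the barcoded RPL19A-GFP strain; lower means less RPL19A-GFP as with rapamycin TOR inhibition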
# MEP2 TOR yeast = modulators of TOR pathway MEP2-GFP in S. cerevisiae | S. cerevisiae MEP2-GFP strain, flow cytometry GFP, 3 h; 100% = DMSO control level | GFP response vs DMSO, % at 10 µM | actives 0.51% (n = 330,000);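 active = GFP response versus DMSO above a set limit, roughly screen mean plus 3 SD, cut at about 180% in these data; inconclusive = fewer than 70 cells counted for a yeast strain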;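 note: median GFP fluorescence of the barcode-gated MEP2-GFP cells per well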
# CIT2 TOR yeast = alters CIT2-GFP fluorescence in TOR pathway yeast screen; S. cerevisiae CIT2-GFP strain, flow cytometry, 3 h; 100 means same as DMSO wells; GFP response vs DMSO, % at 10 µM; actives 0.065% (n = 320,000); AID 2029;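 active = GFP response relative to DMSO above a set limit, near the screen mean plus 3 SD, cut at about 150% in these data; inconclusive = Fewer than 70 cells measured for a yeast strain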;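 note: ratio of well median GFP fluorescence to mean of DMSO wells on the plate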
# AGP1 TOR yeast = yeast TOR pathway AGP1-GFP modulation; actives 0.02% (n = 320,000); AID 2066; GFP response vs DMSO, % at 10 µM; S. cerevisiae AGP1-GFP multiplex flow cytometry, 3 h; GFP as percent of DMSO wells;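 active = GFP response relative to DMSO above a set limit, near screen average plus 3 SD, cut at about 150% in these data; inconclusive = fewer than 70 cells counted for the yeast strain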;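 note: median GFP channel fluorescence of the gated AGP1 strain per well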
# Hits are given with their value; – = inactive; ? = inconclusive; · = no result given; ! = a repeat was not active; [ ] = remark or other dose. A selection: hits, their analogues and other compounds. The true share with any hit is near 0.89%.
SMILES,LAP4-GFP MLPCN,RPL19A-GFP yeast,MEP2 TOR yeast,CIT2 TOR yeast,AGP1 TOR yeast
CCc1ccc2nc(N3C(=O)C(O)=C(C(=O)c4ccco4)C3c3cccs3)sc2c1 (stereo unspecified),–,–,–,–,–
COc1ccccc1NC(=O)Cn1nnc(-c2ccccc2NC(=O)c2ccco2)n1,–,–,195,–,–
NC(=O)CC[C@H](NC(=O)c1ccc(F)cc1)C(=O)OCC(=O)NCc1ccc2c(c1)OCO2,–,–,–,–,–
Cc1ccnc(SCC(=O)N2CCC(C(N)=O)CC2)n1,–,15[may fluoresce violet],358[may fluoresce violet],?,?
CC(=O)N1CCC(C(=O)NC2CCCc3c2cnn3-c2cc(F)cc(F)c2)CC1 (stereo unspecified),–,–,–,–,–
COc1ccccc1/C=C/C=N/NC(=O)c1cccs1,156,–,–,–,–
COc1cc(C2CC(c3cccnc3)=NN2c2ccc(F)cc2)cc(OC)c1OC (stereo unspecified),–,–,–,158.7,–
O=C1Nc2ccccc2C1(O)c1ccccc1O (stereo unspecified),?,31[may fluoresce violet],?,?,?
O=C(C1CC1)N1CCc2cc(S(=O)(=O)NCC3COc4ccccc4O3)ccc21 (stereo unspecified),–,23[may fluoresce violet],303[may fluoresce violet],?,?
CC1CCN(S(=O)(=O)c2cccc(C(=O)Nc3nccs3)c2)CC1,165.9,–,213.7,152.2,–
CC(C)c1ccc(C2(C)NC(=O)N(CC(=O)NCC3COc4ccccc4O3)C2=O)cc1 (stereo unspecified),–,–,–,–,–
C#CCOCCOCCOCCNc1nc(N2CCN(C(=O)CCCCCCCCCCNC(=O)[C@H]([C@@H](C)CC)n3cc(CCCCN=C(N)N)nn3)CC2)nc(N2CCN(C(=O)CCCCCCCCCCNC(=O)[C@H](CCCN=C(N)N)n3cc(C[C@@H](C)CC)nn3)CC2)n1,164.9,–,–,–,–
O=C(Nc1c(F)cccc1F)c1ccc(-n2cncn2)nc1,–,–,233[may fluoresce violet],?,–
N#Cc1c(NC2CCCCC2)nc(-c2ccco2)c2c1CCCC2,–,–,–,–,–
CCC(C)c1ccccc1NC(=O)COC(=O)C1=NN(c2ccccc2)C(=O)CC1 (stereo unspecified),–,–,–,–,–
CCOC(=O)c1ccc(N2CN(C3CCCCC3)CNC2=S)cc1,–,31[may fluoresce violet],237[may fluoresce violet],?,?
CCOc1cc(/C=C/C(=O)OCC(=O)NCC2CCCO2)cc(Cl)c1OC (stereo unspecified),–,–,–,–,–
COc1ccc(S(=O)(=O)N2CCCCCC2)cc1C(=O)NC1(C)CCS(=O)(=O)C1 (stereo unspecified),–,–,–,–,–
COc1ccc(CNc2nc(-c3cccnc3)nn2C(C)=O)cc1,–,–,–,–,–
CCc1nnc2n1N=C(c1ccc(Cl)cc1)CS2,–,29[may fluoresce violet],744[may fluoresce violet],?,?
CCC(=O)N1c2ccc(S(=O)(=O)CCC(=O)Nc3nccs3)cc2CC1C (stereo unspecified),?,29[may fluoresce violet],?,?,?
Cc1c(C(=O)N2CCN(C)CC2)oc2c1C(=O)CC(C)(C)C2,–,–,212[may fluoresce violet],?,–
CN1Cc2sc(NC(=S)NC(=O)c3ccccc3)c(C#N)c2CC1(C)C,154.9,–,–,161.4,–
OCC1(Cc2ccccc2)CCN(Cc2ccc(-c3ccco3)cc2)CC1,–,–,–,–,–
COc1ccc(Cl)cc1NC(=O)NN1CCN(C)CC1,–,–,–,–,–
SMILES,LAP4-GFP MLPCN,RPL19A-GFP yeast,MEP2 TOR yeast,CIT2 TOR yeast,AGP1 TOR yeast
CCCNC(=O)c1nc(C)n(-c2ccc([N+](=O)[O-])cc2)n1,–,–,–,–,–
O=C(CN1CCN(Cc2cccc(F)c2)CC1)NCc1ccccc1,–,–,–,–,–
COc1ccc(Nc2cc(C(=O)NCCCN3CCOCC3)c3ccccc3n2)cc1,–,–,–,–,–
CN1CCN(C(=O)/C(=C\c2cccs2)NC(=O)c2ccccc2)CC1,–,–,–,–,–
CCn1c(=N)n(CC(=O)c2ccc(Cl)c(Cl)c2)c2ccccc21,–,–,–,–,–
Nn1c(CSc2ccccn2)nc2ccccc2c1=O,–,–,261[may fluoresce violet],?,?
NC(=O)C1CCCN(Cc2c(C(=O)N3CCc4ccccc4C3)nc3ccc(Cl)cn23)C1 (stereo unspecified),–,–,–,–,–
Cc1cccc(N=c2c([N+](=O)[O-])nn(-c3ccc(Cl)cc3)n2O)c1,154,–,–,–,–
CCc1ccc2c(c1)C1(C(=O)N2)N2CCCC2C(C(=O)c2ccc3ccccc3c2)C12C(=O)Nc1ccccc12 (stereo unspecified),–,–,–,–,–
Cc1ccc2c(c1)nnn2C1CCN(S(=O)(=O)c2ccc(C(=O)N3CC(C)CC(C)C3)cc2)CC1 (stereo unspecified),–,29.7[may fluoresce violet],317.5[may fluoresce violet],?,?
COc1ccc(-c2nn(-c3ccccc3)cc2C(=O)NC(=S)NNC(=O)c2ccncc2)cc1,150.4,–,–,–,–
COC(=O)C1CCN(C(=O)c2cc3c(=O)n4cccc(C)c4nc3n2Cc2ccccc2)CC1,–,–,–,–,–
Cc1nnc(NC(=O)c2csc3c2CCC(C)C3)s1 (stereo unspecified),155,–,–,–,–
CN(CC(=O)Nc1ccc2c(c1)OCO2)S(=O)(=O)c1cccs1,–,45[may fluoresce violet],302[may fluoresce violet],?,?
CCC(=O)N1COC[C@@H]1Cc1ccccc1,–,23[may fluoresce violet],211[may fluoresce violet],?,?
O=C(CN1CCN(Cc2ccccc2Cl)C1=O)NC1CCCCCCC1,–,·,208,–,–
CC(=O)OC1C(OC(C)=O)N(C(C)=O)C(=O)N1C(C)=O (stereo unspecified),–,19[may fluoresce violet],200[may fluoresce violet],?,?
COc1ccc(-n2c(SCC(=O)Nc3ccccc3C)nc(O)c(Cc3ccccc3)c2=O)cc1,–,–,–,–,–
Cc1onc(-c2ccccc2)c1C(=O)NC(=S)NNC(=O)c1ccco1,158,–,–,–,–
Cc1ccc2nc3nc(NCC4CCCO4)c(C(=O)NC4CCCC4)cc3c(=O)n2c1 (stereo unspecified),–,22[may fluoresce violet],267[may fluoresce violet],?,?
COc1ccc(CNC(=O)C2CCN(S(=O)(=O)c3cccc4nsnc34)CC2)cc1,–,15[may fluoresce violet],–,?,?
COc1ccc(C(=O)C2CCCN(C(=O)c3cccs3)C2)cc1F (stereo unspecified),167,–,–,–,–
COc1ccc(NC(=O)Cn2nnc(-c3ccccc3NC(=O)c3ccco3)n2)cc1,–,–,–,–,–
Nc1ncnc2c1CCC2,–,–,213[may fluoresce violet],?,–
O=C(N/N=C/c1ccc(O)cc1)NC12CC3CC(CC(C3)C1)C2,–,39[may fluoresce violet],351[may fluoresce violet],?,?
Cn1c(=O)[nH]c(=O)c2c1nc(N1CCCCC1)n2CCOc1ccccc1,–,·,218,–,–
